An excerpt weighted towards active compounds, which were near 5.2% of everything screened.
ALR inh: inhibitors of human ALR sulfhydryl oxidase, primary screen, biochemical, H2O2 detection, HRP-luminol luminescence, single point | FAD-linked sulfhydryl oxidase ALR (Homo sapiens), P55789 | purified ALR, DTT oxidation | inhibition, % (no concentration beside the values) | 290,000 tested, 3.8% active | AID 485317, 2010;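 active = mean replicate inhibition above about 79%, with every replicate also reaching it, limit read from the data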
A3A deaminase: APOBEC3A ssDNA deaminase inhibitors, primary screen, selectivity assay for APOBEC3G inhibitor project, biochemical, FAM/TAMRA oligo cleavage fluorescence; recombinant A3A, FAM/TAMRA ssDNA deamination fluorescence; DNA dC->dU-editing enzyme APOBEC-3A (Homo sapiens), P31941; 330,000 tested, 0.41% active; inhibition, % at 20 µM;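 active = at least 40% inhibition at 20 µM here, with at most 30% in a related deaminase screen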;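 also: plate controls were A3A with DMSO for no effect and wells lacking A3A enzyme for full effect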
CR mimetic SO: reduction of superoxide in aged yeast, primary screen, HTS; S. cerevisiae aged cells, superoxide DHE fluorescence; hits give low values; superoxide response (% of plate mean), % at 10 µM; 330,000 tested, 0.18% active;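 active = superoxide response under a set limit, about three screen SD below normal, cut at about 65% in these data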;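 also: yeast aged for seven days with compound at 30 °C before DHE staining; 100% = average MFI of all compound-treated wells on the plate with controls excluded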
A3G deaminase: APOBEC3G DNA deaminase inhibitors, primary screen, biochemical, fluorescence, single-stranded DNA substrate, uHTS | AID 493012, 2011 | recombinant A3G, ssDNA deamination FAM/TAMRA fluorescence | inhibition, % at 20 µM | 330,000 tested, 0.28% active | DNA dC->dU-editing enzyme APOBEC-3G (Homo sapiens), Q9HC16;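 active = inhibition of at least 40% at 20 µM, with no more than 30% in the related APOBEC3A deaminase screen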;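 also: plate controls were DMSO wells with A3G for no effect and wells lacking A3G enzyme for full effect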
PfM18AAP inh-1: PfM18AAP inhibitors, malaria aminopeptidase, primary screen, biochemical, QFRET, recombinant enzyme. AID 1822, 2009. M18 aspartyl aminopeptidase (Plasmodium falciparum 3D7). H-Glu-NHMec fluorogenic cleavage. 290,000 tested, 1.2% active. inhibition, % at 7.35 µM;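 active = inhibition above the campaign mean inhibition over all tested compounds plus 3 SD, cut at about 28% in these data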;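 also: 0% = plate median of test compound wells and 100% = 2 mM ZnCl2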
NRP1-CendR mod: modulators of CendR peptide binding to NRP-1, primary screen, biochemical, fluorescence polarization, uHTS. Neuropilin-1 (Homo sapiens), O14786. FAM-RPARPAR peptide binding to NRP-1. inhibition, % at 25 µM. 360,000 tested, 0.85% active;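 active = inhibition or corrected inhibition above about 18%, plus a signal ratio from 0.5 to 1.5, limit read from the data, passing the limit was not always enough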
PfM18AAP inh-2: PfM18AAP inhibitors, malaria aminopeptidase, confirmation, biochemical, QFRET, recombinant enzyme, triplicate | H-Glu-NHMec fluorogenic cleavage | inhibition, % at 7.35 µM | 2,400 tested, 28% active | shares compounds with PfM18AAP inh-1;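 active = mean inhibition over replicate wells above the hit cutoff set for the earlier primary screen, cut at about 29% in these data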;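 also: 0% = median of test compound wells and 100% = 2 mM ZnCl2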
CTSL1 counter: cathepsin L1 inhibitors, retest, confirmation, counter-screen for PFM18AAP inhibitor project, biochemical, QFRET, triplicate; shares compounds with PfM18AAP inh-1; purified cathepsin L1, Z-Leu-Arg-MCA fluorescence; inhibition, % at 5.96 µM; 2,400 tested, under 10 active; AID 2178, 2009;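 active = average inhibition across replicates above the hit cutoff set in the earlier primary screen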;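 also: 0% = median of test compound wells and 100% = Z-Phe-Ala-diazomethylketone 1 µM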
Target sequence (P07711 whole entry, looked up): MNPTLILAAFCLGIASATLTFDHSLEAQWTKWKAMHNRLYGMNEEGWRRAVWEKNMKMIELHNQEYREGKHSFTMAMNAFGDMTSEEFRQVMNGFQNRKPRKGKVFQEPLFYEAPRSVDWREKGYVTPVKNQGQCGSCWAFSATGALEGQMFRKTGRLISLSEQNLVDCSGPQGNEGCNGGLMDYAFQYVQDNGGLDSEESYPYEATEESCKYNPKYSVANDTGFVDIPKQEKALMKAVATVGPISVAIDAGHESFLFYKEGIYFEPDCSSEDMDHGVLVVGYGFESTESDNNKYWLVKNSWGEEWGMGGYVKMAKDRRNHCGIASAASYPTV
* hit, by the source's call; . = no result shown.

SMILES	ALR inh	A3A deaminase	CR mimetic SO	A3G deaminase	PfM18AAP inh-1	NRP1-CendR mod	PfM18AAP inh-2	CTSL1 counter
CNC(=S)NNc1ccccc1[N+](=O)[O-]	97.6*	-0.8	106.8	-7.7	57.1*	14.1	60.5*	0.9
CC(=O)Nc1ccccc1NC(=O)C/C(C)=N/NC(=O)c1ccccn1	0.1	2.1	110.0	-6.9	40.6*	2.3	-39.3	-5.0
Cc1cc(NC(=O)CN2CCN(S(=O)(=O)c3ccc(Cl)cc3)CC2)no1	-10.0	3.2	81.6	-1.3	-6.6	-2.9	.	.
Cc1cc(C)n(-c2cc(-n3nc(C)cc3C)ncn2)n1	.	-3.2	90.9	-3.3	-7.6	2.2	.	.
O=C(NCC1CCCO1)c1ccc2c(c1)N(Cc1ccccc1)C(=O)CS2=O (stereo not given)	-12.8	-2.8	88.1	-9.8	42.4*	-7.3	-63.0	-4.8
COc1ccc(-c2cn(-c3ccc(C)c(Cl)c3)c(=S)[nH]2)cc1OC	.	-4.6	81.0	-13.6	21.5	2.1	.	.
COc1c(Cl)cc(Cl)cc1C(=O)Nc1ccc(NC(C)=O)cc1	.	-0.1	103.4	-4.0	4.6	-9.6	.	.
CCCn1c(SCC(=O)Nc2ccccc2Oc2ccccc2)n[nH]c1=O	3.7	0.0	101.3	-0.7	-5.3	-6.0	.	.
CCOC(=O)NNc1ccc(C(F)(F)F)cn1	11.0	-3.6	108.7	-7.8	55.7*	-7.3	35.3*	-5.0
Cc1cccc2sc(NNC(=O)c3ccc(S(=O)(=O)N4CCCC(C)C4)cc3)nc12 (stereo not given)	.	.	138.6	.	37.6*	3.4	-24.5	1.8
Cc1nc2ccccc2n1Cc1n[nH]c(=S)n1-c1ccc(Cl)cc1	44.4	1.4	75.5	-0.6	38.8*	-4.8	-2.6	-0.3
CC(C)(C)OC(=O)N1CCN(C(=O)c2nc[nH]c2C(=O)N2CCN(C(=O)OC(C)(C)C)CC2)CC1	18.1	-0.1	94.2	-10.1	.	17.3	.	.
CCOC(=O)C1=C(CSc2nc(-c3ccncc3)ccc2C#N)OC(N)=C(C#N)C1c1ccc(OC)cc1 (stereo not given)	.	-4.1	92.7	-3.1	34.5*	-78.5	-7.1	3.6
CSC1=NC(C)N2C(SC)=NC(C)N12 (stereo not given)	1.1	8.1	102.1	0.5	-6.3	-8.1	.	.
O=C(NC(=S)NC1CCSC1=O)c1ccccc1Cl (stereo not given)	3.8	-2.7	99.9	-6.3	4.8	-7.0	.	.
O=C(Nn1c(O)c(C=C2N=c3ccccc3=N2)sc1=S)c1ccccc1Cl	39.8	-0.2	108.1	-0.7	53.6*	-15.5	-30.5	-0.7
O=C1OC(Nc2ccc3c(c2)OCO3)c2ccccc21 (stereo not given)	99.1*	2.3	86.7	32.0	45.3*	-6.4	21.5	3.7
CN(C)c1ccc(S(=O)(=O)NCC(=O)NCCOc2ccccc2F)cc1[N+](=O)[O-]	-2.6	3.0	90.8	-7.9	.	-2.1	.	.
CN(CC(=O)Nn1cnnc1)S(=O)(=O)c1ccccc1	-4.9	-2.1	112.0	-5.5	32.3*	-5.7	19.8	-4.6
CCOc1ccccc1NC(=S)Nn1cnnc1	-0.8	-2.2	101.9	33.4	74.4*	1.7	55.5*	5.0
COc1cccc(/C=N/NC(=O)N/N=C/c2cccc(OC)c2O)c1O	44.6	-3.0	110.8	-2.7	33.5*	3.6	1.6	-3.8
CCOC(=O)c1nc(NNC(C)=O)sc1C	13.1	-3.4	94.2	-7.6	36.8*	-2.2	-3.1	-1.5
N#CCn1c(Cc2ccccc2)nc2ccccc2c1=O	-4.1	-1.8	102.3	3.6	5.2	-3.0	.	.

From PubChem BioAssay
